Structures are written as SMILES.

This is an account of results in publication PMC5540273 (PLoS ONE, 2017).

Common to all, as to details: concentration: 1 μM, replicates: in singlicate; n = 1
The test system of assay [1] is ABL2.
For assay [2], the system named is ACVR1B.
Assay [3] deals with ACVR1.
The subject of assay [4] is ACVR2A.
Assay [5] deals with ACVR2B.
In assay [6] the test system is ACVRL1.
Assay [7] deals with T1, ADCK3.
T1 construct: gene CABC1

The subject of assay [8] is ADCK4.
Assay [9] relates to AKT1.
Assay [10] relates to AKT2.
Assay [11] deals with AKT3.
Assay [12] has as its system ALK.
Assay [13] has as its system T2, AMPK-alpha1.
T2 construct: gene PRKAA1

Assay [14] has as its system T3, AMPK-alpha2.
T3 construct: gene PRKAA2

Assay [15] deals with ANKK1.
Assay [16] deals with T4, ARK5.
T4 construct: gene NUAK1

In assay [17] the test system is T5, ASK1.
T5 construct: gene MAP3K5

Assay [18] deals with T6, ASK2.
T6 construct: gene MAP3K6

For assay [19], the system named is AURKA.
Assay [20] relates to AURKB.
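Also: KINOMEscan kinase panel screen.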

Take `COc1ccc(Nc2nccc(N3CCC(NC(=O)c4cccc(NC(C)=O)c4)C3)n2)cc1` (centres unmarked) [GSK1379732]: the “%Inh” value came out at 0% in [1]; 0% in [2]; 6% in [3]; 0% in assay [4]; 0% in [5]; 2% in [6]. For the same compound, the “%Inh” value in assay [7] is given as 8%; in [8], 36%; in assay [9] it was 0%; in assay [10], 14%; in assay [11], 23%; in [12], 0%. The “%Inh” value in assay [13] is reported as 5%; in [14] it was 0%; in [15] it was 11%; in assay [16], 9%; in assay [17] it was 0%; in assay [18], 1%. In addition, the entries for the “%Inh” value in assay [19] and in assay [20] were 16% and 1%, respectively.

With `Cn1ccc2ncnc(Nc3ccc(Oc4cccc(Cl)c4)c(Cl)c3)c21`, the “%Inh” value in assay [1] came to 16%; in assay [2] it was 28%; in assay [3], 0%; in [4], 0%; in [5] it was 17%; in [6], 0%. Moreover, the “%Inh” value in [7] is given as 1%; in assay [8] it was 0%; in assay [9] it was 22%; in [10], 7%; in assay [11], 0%; in [12], 0%. The “%Inh” value is given as 18% in assay [13]; 20% in assay [14]; 0% in assay [15]; 22% in assay [16]; 0% in assay [17]; 11% in [18]. Moreover, the results for the “%Inh” value in assay [19] and in assay [20] were 0% and 33%, respectively.

As for `O=C(NCCCN1CCCC1=O)c1cnc(NCc2cc(Cl)ccc2Cl)nc1NC1CCNCC1`, the “%Inh” value in assay [1], in assay [2], in assay [3], in assay [4], in assay [5] and in assay [6] was 0% throughout. Also, the “%Inh” value came to 9% in assay [7]; 0% in [8]; 0% in assay [9]; 0% in assay [10]; 0% in assay [11]; 21% in [12]. Besides, the “%Inh” value in assay [13] came out at 18%; in assay [14] it was 17%; in [15], 0%; in [16] it was 0%; in [17], 0%; in assay [18], 0%. The “%Inh” value in assay [19] and in [20] was 0% throughout.

Take `c1ccc(-c2ccc3c(-c4ccnc(Nc5ccc6c(c5)OCCO6)n4)cnn3n2)cc1` [GW818941]: the “%Inh” value in assay [1] turned out to be 12%; in assay [2], 0%; in assay [3], 24%; in assay [4] it was 32%; in assay [5], 11%; in [6], 13%. In addition, the “%Inh” value worked out at 0% in assay [7]; 9% in assay [8]; 0% in assay [9]; 10% in assay [10]; 18% in assay [11]; 0% in assay [12]. Besides, the “%Inh” value in [13] was determined as 19%; in assay [14], 25%; in assay [15], 4%; in assay [16], 15%; in [17] it was 7%; in assay [18], 0%. For the same compound, the “%Inh” value in assay [19] and in assay [20] was 0% in each case.

Consider `CC(C)(C)c1ccc(-n2cnc3c(N)ncnc32)cc1` [SKF-97263], for which the “%Inh” value in assay [1] is listed as 7%; in [2], 0%; in assay [3], 10%; in assay [4] it was 7%; in assay [5] it was 0%; in assay [6], 0%. The “%Inh” value stood at 23% in assay [7]; 0% in [8]; 0% in [9]; 12% in [10]; 0% in assay [11]; 7% in [12]. The “%Inh” value is listed as 14% in assay [13]; 21% in [14]; 24% in [15]; 10% in assay [16]; 1% in [17]; 1% in assay [18]. Further, the entries for the “%Inh” value in [19] and in assay [20] were 7% and 16%, respectively.

On to `O=C(CCO)NCCn1ccc2ncnc(Nc3ccc(Oc4cccc(C(F)(F)F)c4)c(Cl)c3)c21`, for which the “%Inh” value in assay [1], in assay [2], in assay [3], in [4], in assay [5] and in assay [6] was 0% in each case. Moreover, the “%Inh” value in assay [7] came to 3%; in [8], 0%; in assay [9], 0%; in [10] it was 0%; in assay [11] it was 0%; in [12] it was 0%. Also, the “%Inh” value in [13], in assay [14], in [15], in assay [16], in assay [17] and in assay [18] was 0% each time. The “%Inh” value in [19] and in [20] was 0% throughout.

Regarding `Cc1ccc(O)cc1Nc1cc(C(F)(F)F)nc2ccc(-c3ccncc3)cc12` [GW630823], the “%Inh” value in assay [1] was determined as 14%; in assay [2], 0%; in assay [3] it was 11%; in [4], 0%; in assay [5], 0%; in assay [6], 0%. Further, the “%Inh” value in assay [7] came out at 10%; in [8] it was 0%; in [9] it was 5%; in [10] it was 1%; in assay [11], 0%; in [12], 0%. Further, the “%Inh” value in assay [13] is reported as 0%; in [14] it was 0%; in [15], 0%; in assay [16], 0%; in assay [17] it was 30%; in assay [18], 0%. In addition, the “%Inh” value in assay [19] and in assay [20] was 0% throughout.

For the compound `Cl.O=S(=O)(c1cccc(F)c1)c1ccc(Nc2ncnc3cc(Br)sc23)cc1Cl` [GSK306886], the “%Inh” value was 0% in assay [1]; 0% in assay [2]; 18% in assay [3]; 0% in assay [4]; 0% in assay [5]; 7% in assay [6]. Further, the “%Inh” value is listed as 11% in [7]; 22% in [8]; 0% in assay [9]; 3% in [10]; 0% in assay [11]; 14% in assay [12]. Moreover, the “%Inh” value in assay [13] worked out at 0%; in [14] it was 0%; in [15], 3%; in assay [16], 10%; in [17], 8%; in assay [18] it was 0%. The “%Inh” value is given as 30% in [19] and 0% in [20].

For `Cl.c1ccc(Cn2ncc3cc(Nc4ncnc5ccccc45)ccc32)cc1` [GW273749], the “%Inh” value in assay [1] came to 0%; in [2] it was 0%; in assay [3] it was 5%; in assay [4], 0%; in [5] it was 0%; in assay [6], 0%. Moreover, the “%Inh” value in assay [7] was 7%; in assay [8] it was 22%; in assay [9] it was 0%; in assay [10], 13%; in assay [11], 0%; in assay [12] it was 16%. Also, the “%Inh” value in assay [13] turned out to be 0%; in assay [14] it was 0%; in assay [15], 0%; in [16], 0%; in assay [17] it was 0%; in [18] it was 1%. The “%Inh” value is reported as 10% in [19] and 8% in [20].

As to `Fc1ccc(-c2ncn(CCCNCc3ccccc3)c2-c2ccncc2)cc1`, the “%Inh” value in assay [1] came out at 12%; in assay [2], 10%; in assay [3] it was 2%; in assay [4], 0%; in assay [5], 0%; in [6], 17%. In addition, the “%Inh” value is recorded as 0% in assay [7]; 0% in [8]; 19% in assay [9]; 12% in assay [10]; 0% in [11]; 0% in assay [12]. The “%Inh” value in assay [13] is given as 22%; in [14] it was 0%; in assay [15], 0%; in assay [16], 0%; in [17] it was 11%; in assay [18], 1%. The “%Inh” value in assay [19] was 19%; in assay [20], 8%.
